Experimental data reported in PubChem BioAssay (NCI).
Where “and” joins values, the source holds several entries; their conditions need not be identical. Equal entries are not always repeated. Compounds without any hit were thinned out: in the full panel of roughly 79,000, 15% have a hit. Calls of active or inactive are those of the source. No stated cut-off is given here; in the data, active means growth inhibition above about 70%; inactive means the rest.

How the values were obtained:
[1] = NCI Yeast Anticancer Drug Screen. Data for the rad50 strain (AID 155);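 further: 0% = growth of vehicle-only cultures of the same strain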; conditions: S. cerevisiae rad50 strain growth inhibition, stronger effect = higher value
Method in brief: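 Vehicle-treated cultures provide the reference for the growth inhibition reported for compound-exposed, repair-deficient yeast.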

[2] = NCI Yeast Anticancer Drug Screen. Data for the mec2-1 strain (AID 157); conditions: S. cerevisiae mec2-1 strain, stronger effect = higher value
Method in brief: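 Strain: mec2-1 (DNA repair/cell cycle alteration). Compound exposure, then growth measured; inhibition expressed relative to vehicle.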

[3] = NCI Yeast Anticancer Drug Screen. Data for the sgs1 mgt1 strain (AID 161);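 further: 0% = growth of cultures given vehicle only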; conditions: S. cerevisiae sgs1 mgt1 strain, stronger effect = higher value
Method in brief: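 Mutant yeast exposed to compound; growth scored against vehicle-only wells.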

[4] = NCI Yeast Anticancer Drug Screen. Data for the cln2 rad14 strain (AID 165);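 further: 0% = growth equal to vehicle treated cultures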; conditions: S. cerevisiae cln2 rad14 strain, stronger effect = higher value
Method in brief: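 Compounds are applied to the cln2 rad14 yeast strain, and growth is then compared with that of vehicle-treated cultures to give inhibition.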

[5] = NCI Yeast Anticancer Drug Screen. Data for the bub3 strain (AID 167); conditions: S. cerevisiae bub3 mutant strain, stronger effect = higher value
Method in brief: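 Mutant yeast screening strain plus compound; vehicle-treated cultures serve as the 0% inhibition reference.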

[6] = NCI Yeast Anticancer Drug Screen. Data for the mlh1 rad18 strain (AID 175); conditions: S. cerevisiae mlh1 rad18 strain growth inhibition, stronger effect = higher value
Method in brief: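 Read-out is yeast growth inhibition, calculated against vehicle-only controls. The compound was applied to a strain engineered with DNA damage repair alterations.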

[7] = at 5.0 µM (retest, dose inferred, filed as 0.5)
[8] = at 50.0 µM (retest, dose inferred, filed as 5.0)

Measured: growth inhibition

CCN(CC)c1ccc(C(=C2C=CC(=[N+](CC)CC)C=C2)c2ccc(N(CC)CC)cc2)cc1
active: [1]; [7] 97% | [1]; [8] 91% | [2]; [7] 98% | [2]; [8] 92% | [2]; at 50.0 µM 73% | [3]; [7] 98% | [3]; [8] 92% | [3]; at 50.0 µM 77.5% | [4]; [7] 97% | [4]; [8] 91% | [4]; at 50.0 µM 76% | [5]; [7] 98% | [5]; [8] 90% | [5]; at 50.0 µM 74.6% | [6]; [7] 97% | [6]; [8] 90%
inactive: [1]; at 50.0 µM 67.5%

CC[C@](O)(CC(=O)O[C@H]1C(=O)O[C@@H]2C[C@H]3C(C)=CC(=O)[C@@H](O)[C@]3(C)[C@H]3[C@@]4(O)OC[C@]32[C@@H]1[C@@H](C)[C@H]4O)C(C)C
active: [1]; [8] 97% | [1]; at 50.0 µM 88.9% | [2]; [8] 98% | [2]; at 50.0 µM 91.7% | [3]; [8] 98% | [3]; at 50.0 µM 88.9% | [4]; [8] 98% | [4]; at 50.0 µM 92.1% | [5]; [8] 98% | [5]; at 50.0 µM 90.3% | [6]; [8] 97%
inactive: [1]; [7] 44% | [2]; [7] 35% | [3]; [7] 57% | [4]; [7] 58% | [5]; [7] 51% | [6]; [7] 50%

O=C(CCl)Nc1ccc(C(=O)N/N=C/c2ccc(Cl)cc2)cc1
inactive: [1]; [7] 57% | [1]; at 50.0 µM -8.7% | [2]; [7] 26% | [2]; [8] 65% | [2]; at 50.0 µM -32.9% | [3]; [7] 42% | [3]; at 50.0 µM -21.8% | [4]; [7] 23% | [4]; [8] 57% | [4]; at 50.0 µM 7.05% | [5]; [7] 45% | [5]; at 50.0 µM -14.4% | [6]; [7] 41% | [6]; at 50.0 µM -27.7%
active: [1]; [8] 90% | [3]; [8] 70% | [5]; [8] 82% | [6]; [8] 80%

C[N+]1(C)CCC(c2ccccc2)(c2ccccc2)C(=O)C1
inactive: [1]; [7] -12% | [1]; [8] -8% | [1]; at 50.0 µM 16.6% and 13.2% | [2]; [7] -15% | [2]; [8] -3% | [2]; at 50.0 µM 9.05% and 19.3% | [3]; [7] -8% | [3]; [8] -2% | [3]; at 50.0 µM 6.2% and 21.8% | [4]; [7] -9% | [4]; [8] -11% | [4]; at 50.0 µM 47.4% and -25.8% | [5]; [7] -22% | [5]; [8] -27% | [5]; at 50.0 µM -8.9% and 8.6% | [6]; [7] -10% | [6]; [8] -14% | [6]; at 50.0 µM 24.1% and -10.6%
